# Data published in PubChem BioAssay AID1159580 (chemical genetic matrix, 2015).
# Out of some 5,500 compounds screened, about 2,000 (36%) were called active. Not shown: some 18% with an inconclusive outcome. The list shows a part of the results. Values without a mark were called inactive. No stated cut-off is given here; in the data, active means normalized growth mostly below about 0.91 (no sharp cut-off); inconclusive means no clear call, values can overlap the other calls; inactive means mostly above about 0.92.
# Assay: chemical genetic growth profiling, strain panel (AID 1159580);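 further: tested at 20 µM; growth read once vehicle control cultures reached saturation at 30 °C; 1 = growth at the plate median or of vehicle wells; lower values mean less growth of the strain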
# Settings: S. cerevisiae deletion strains, growth OD
compound,measurement,setting,value
O=C(O)c1c2ccccc2cc2ccccc12,normalized growth,"locus YAL013W, strain DEP1, hits give low values",1.02
same,normalized growth,"locus YAL021C, strain ccr4, hits give low values",0.973
same,normalized growth,"locus YAL026C, strain drs2, hits give low values",1.02
same,normalized growth,"locus YAL030W, strain snc1, hits give low values",0.99
same,normalized growth,"locus YBL061C, strain skt5, hits give low values",1
same,normalized growth,"locus YBR009C, strain hhf1, hits give low values",0.989
same,normalized growth,"locus YBR021W, strain FUR4, hits give low values",0.967
same,normalized growth,"locus YBR023C, strain chs3, hits give low values",1.01
same,normalized growth,"locus YBR171W, strain sec66, hits give low values",0.994
same,normalized growth,"locus YBR229C, strain ROT2, hits give low values",1.02
same,normalized growth,"locus YBR231C, strain swc5, hits give low values",1.01
same,normalized growth,"locus YBR279W, strain paf1, hits give low values",0.959
same,normalized growth,"locus YCL011C, strain gbp2, hits give low values",0.998
same,normalized growth,"locus YCL016C, strain dcc1, hits give low values",1.01
same,normalized growth,"locus YCL029C, strain bik1, hits give low values",0.992
same,normalized growth,"locus YCL061C, strain MRC1, hits give low values",1
same,normalized growth,"locus YCL069W, strain vba3, hits give low values",1.01
same,normalized growth,"locus YCR088W, strain abp1, hits give low values",0.996
same,normalized growth,"locus YDL005C, strain med2, hits give low values",0.99
same,normalized growth,"locus YDL035C, strain GPR1, hits give low values",1
same,normalized growth,"locus YDL040C, strain nat1, hits give low values",0.991
same,normalized growth,"locus YDL074C, strain BRE1, hits give low values",1.03
same,normalized growth,"locus YDL101C, strain DUN1, hits give low values",1.02
same,normalized growth,"locus YDL134C, strain PPH21, hits give low values",1.01
same,normalized growth,"locus YDL185W, strain tfp1, hits give low values",0.953
same,normalized growth,"locus YDL192W, strain arf1, hits give low values",0.98
same,normalized growth,"locus YDR001C, strain nth1, hits give low values",0.991
same,normalized growth,"locus YDR069C, strain doa4, hits give low values",0.991
same,normalized growth,"locus YDR101C, strain arx1, hits give low values",0.983
same,normalized growth,"locus YDR137W, strain rgp1, hits give low values",0.965
same,normalized growth,"locus YDR150W, strain NUM1, hits give low values",1.02
same,normalized growth,"locus YDR159W, strain sac3, hits give low values",1.03
same,normalized growth,"locus YDR162C, strain NBP2, hits give low values",1.03
same,normalized growth,"locus YDR195W, strain ref2",1.26 [resistant] (active)
same,normalized growth,"locus YDR297W, strain sur2, hits give low values",0.99
same,normalized growth,"locus YDR318W, strain mcm21, hits give low values",0.976
same,normalized growth,"locus YDR334W, strain swr1, hits give low values",1
same,normalized growth,"locus YDR335W, strain msn5, hits give low values",1
same,normalized growth,"locus YDR388W, hits give low values",0.98
same,normalized growth,"locus YDR392W, strain spt3, hits give low values",0.906
same,normalized growth,"locus YDR502C, strain sam2, hits give low values",0.986
same,normalized growth,"locus YEL003W, strain gim4, hits give low values",0.994
same,normalized growth,"locus YEL037C, strain rad23, hits give low values",1.01
same,normalized growth,"locus YEL061C, strain CIN8 (second series), hits give low values",0.993
same,normalized growth,"locus YEL061C, strain CIN8, hits give low values",1.01
same,normalized growth,"locus YER015W, strain faa2, hits give low values",1.01
same,normalized growth,"locus YER016W, strain bim1, hits give low values",1.01
same,normalized growth,"locus YER110C, hits give low values",0.964
same,normalized growth,"locus YER111C, strain swi4, hits give low values",0.997
same,normalized growth,"locus YER155C, strain BEM2 (second series), hits give low values",1.01
same,normalized growth,"locus YER155C, strain BEM2, hits give low values",1.01
same,normalized growth,"locus YER167W, strain BCK2, hits give low values",1.02
same,normalized growth,"locus YFR010W, strain ubp6, hits give low values",1.01
same,normalized growth,"locus YGL078C, strain dbp3, hits give low values",0.969
same,normalized growth,"locus YGL086W, strain mad1, hits give low values",0.984
same,normalized growth,"locus YGL167C, strain pmr1, hits give low values",1
same,normalized growth,"locus YGL173C, strain kem1, hits give low values",0.996
same,normalized growth,"locus YGL227W, strain vid30, hits give low values",1
same,normalized growth,"locus YGL240W, strain doc1, hits give low values",0.964
same,normalized growth,"locus YGL248W, strain PDE1, hits give low values",1.02
same,normalized growth,"locus YGL253W, strain hxk2, hits give low values",1.01
same,normalized growth,"locus YGR078C, strain PAC10, hits give low values",1.01
same,normalized growth,"locus YGR135W, strain pre9, hits give low values",0.971
same,normalized growth,"locus YGR229C, strain SMI1, hits give low values",1.02
same,normalized growth,"locus YGR252W, strain gcn5, hits give low values",0.955
same,normalized growth,"locus YHR013C, strain ard1, hits give low values",0.926
same,normalized growth,"locus YHR027C, strain rpn1, hits give low values",1.01
same,normalized growth,"locus YHR030C, strain SLT2, hits give low values",1.01
same,normalized growth,"locus YHR079C, strain IRE1 (second series), hits give low values",0.989
same,normalized growth,"locus YHR094C, strain hxt1, hits give low values",0.987
same,normalized growth,"locus YHR129C, strain ARP1, hits give low values",1.02
same,normalized growth,"locus YHR142W, strain chs7, hits give low values",0.987
same,normalized growth,"locus YHR200W, strain rpn10, hits give low values",0.977
same,normalized growth,"locus YIL066C, strain RNR3, hits give low values",0.981
same,normalized growth,"locus YIL073C, strain SPO22, hits give low values",0.924
same,normalized growth,"locus YIL125W, strain kgd1, hits give low values",0.959
same,normalized growth,"locus YIR030C, strain dcg1, hits give low values",0.987
same,normalized growth,"locus YJL092W, strain hpr5, hits give low values",1.01
same,normalized growth,"locus YJL095W, strain BCK1 (second series), hits give low values",0.988
same,normalized growth,"locus YJL095W, strain BCK1, hits give low values",1
same,normalized growth,"locus YJL115W, strain asf1, hits give low values",0.997
same,normalized growth,"locus YJL129C, strain trk1, hits give low values",1
same,normalized growth,"locus YJL134W, strain LCB3, hits give low values",1.01
same,normalized growth,"locus YJL154C, strain vps35, hits give low values",0.988
same,normalized growth,"locus YJL164C, strain tpk1, hits give low values",0.969
same,normalized growth,"locus YJL166W, strain qcr8, hits give low values",0.973
same,normalized growth,"locus YJL168C, strain set2, hits give low values",0.971
same,normalized growth,"locus YJL187C, strain SWE1 (second series), hits give low values",1.01
same,normalized growth,"locus YJL187C, strain SWE1, hits give low values",0.985
